Screening data as filed in PubChem.
GPR151 activ – activates the human receptor GPR151; PathHunter beta-arrestin GPR151 cells, luminescence; hit rate 1% among 650,000; activation, % at 11.2 µM; Q8TDV0; in the data active = activation above about 4.9%
FBW7 activator – activators of human E3 ligase FBW7; normalized activity (activation), % at 26.1 µM; hit rate 0.13% among 650,000; AlphaScreen FBW7–phospho-cyclin E peptide binding, activator screen; Q969H0; in the data active = normalized activity above about 1.9%;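 also: purified mutant Fbw7 with reduced substrate affinity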
Target sequence (Q969H0 whole entry, looked up): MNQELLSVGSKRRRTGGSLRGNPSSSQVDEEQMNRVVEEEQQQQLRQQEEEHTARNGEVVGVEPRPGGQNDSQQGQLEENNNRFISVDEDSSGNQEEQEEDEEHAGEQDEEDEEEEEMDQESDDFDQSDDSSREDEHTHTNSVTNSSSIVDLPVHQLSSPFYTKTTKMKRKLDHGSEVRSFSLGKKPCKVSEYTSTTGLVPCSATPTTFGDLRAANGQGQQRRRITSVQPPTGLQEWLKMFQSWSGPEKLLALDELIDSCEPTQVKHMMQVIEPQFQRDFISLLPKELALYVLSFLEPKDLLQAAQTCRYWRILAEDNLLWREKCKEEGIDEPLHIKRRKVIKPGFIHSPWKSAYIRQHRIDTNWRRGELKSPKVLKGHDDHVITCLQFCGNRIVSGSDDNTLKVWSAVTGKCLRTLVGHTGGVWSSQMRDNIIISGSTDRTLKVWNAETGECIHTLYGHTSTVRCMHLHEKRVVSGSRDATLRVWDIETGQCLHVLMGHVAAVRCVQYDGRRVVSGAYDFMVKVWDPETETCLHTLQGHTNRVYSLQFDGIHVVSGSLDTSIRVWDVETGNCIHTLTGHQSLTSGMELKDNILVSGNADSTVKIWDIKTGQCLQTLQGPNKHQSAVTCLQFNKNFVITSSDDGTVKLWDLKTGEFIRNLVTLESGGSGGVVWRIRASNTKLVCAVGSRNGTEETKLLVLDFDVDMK
TEAD-YAP inh – TEAD-YAP interaction inhibition. AID 1259422. inhibition, % at 9.12 µM. HEK-TIYL cells, TEAD-Gal4/YAP UAS-luciferase luminescence. hit rate 1.4% among 640,000; in the data active = inhibition above about 32%
MITF inh – human MITF inhibition, primary screen | O75030 | AlphaScreen MITF homodimerization, bead proximity signal | inhibition, % at 2.6 µM | hit rate 0.91% among 650,000; in the data active = inhibition above about 50%
GPR151 conf act – confirmation of human GPR151 activators | shares compounds with GPR151 activ | GPR151 PathHunter beta-arrestin cells, luminescence, 90 min; % of EA-reagent control over plate median | activation, % at 11.2 µM | 6,700 tested, under 10 active;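 active = mean percent activation across replicates above the confirmation screen cutoff of 4.91%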
GPR119 ag – activates human GPR119 in a GPR151 counter-screen; shares compounds with GPR151 activ; GPR119 PathHunter beta-arrestin cells, luminescence, 90 min; 0 = compound-well median, 100 = enzyme-acceptor control; activation, % at 11.2 µM; hit rate 0.3% among 6,700; AID 1508611;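 active = mean percent activation in the counterscreen above 29.09%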;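 also: counterscreen on off-target GPR119 to flag nonselective hits from the GPR151 activator screen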
Hits are given with their value; – = inactive; · = not tested or not shown; ! = a repeat was not active. A selection: hits, their analogues and other compounds. The true share with any hit is near 3.5%.

SMILES	GPR151 activ	FBW7 activator	TEAD-YAP inh	MITF inh	GPR151 conf act	GPR119 ag
COc1ccc(S(=O)(=O)Nc2ccc3c(c2)CCCN3C(C)=O)c(OC)c1	–	–	–	–	·	·
CCN(CC)c1nc(NC2CCN(Cc3ccccc3)CC2)nc(N2CCc3ccccc3C2)n1	–	–	–	–	·	·
O=C(CNc1n[nH]c(=O)[nH]c1=O)N/N=C/c1ccccc1	8.1	–	–	–	–	–
Fc1cccc(CN2CCC(N3CCCCC3)CC2)c1	–	–	–	–	·	·
CCOc1ccccc1N(CC(=O)N1CCCC1)S(=O)(=O)c1ccc(C)cc1	6.0	–	–	–	–	–
Cc1cc(Br)ccc1OCC(=O)N(C(C)C)C(C)C	–	–	–	–	·	·
Cc1cncc2cccc(NC3CCCN(C(=O)c4cccc(Br)c4)C3)c12 (stereo not given)	–	–	–	–	·	·
Cc1ccc(S(=O)(=O)N(CC(=O)N2CCOCC2)CC(=O)N2CCOCC2)cc1	6.6	–	–	–	–	–
COc1ccccc1-n1c(CNC(=O)c2ccc(S(=O)(=O)N3CCCCC3)cc2)nnc1SCC(=O)Nc1nccs1	5.4	–	–	–	–	–
CCN(CC)C(=O)CSC1=C(C#N)C(c2ccc(F)cc2)CC(=O)N1 (stereo not given)	–	–	–	–	·	·
O=C(Cc1c(O)c2ccccc2[nH]c1=O)NCc1ccccn1	5.6	–	–	–	–	–
CN1CCN(CCCOc2ccc(Cc3ccccc3)cc2)CC1	–	–	–	–	·	·
COc1ccc(CCNC(=O)CCc2nc3cccnc3n2-c2ccccc2)c(OC)c1	5.1	–	–	–	–	–
CC(C)N(C(=O)Cn1c(SCC(=O)N2CCCC2)nc2ccccc21)C(C)C	7.9	–	–	–	–	–
Cc1ccccc1-c1nnc2n1N=C(c1ccc(Cl)cc1)CS2	6.6	–	–	–	–	–
Cc1ccc(NC(=O)c2ccccc2N)cc1	–	–	–	–	·	·
COc1cc(C2C(C(=O)OC3CCCC3)=C(C)NC3=C2C(=O)CC(c2ccc(Cl)cc2)C3)ccc1OC(C)=O (stereo not given)	5.5	–	–	–	–	–
CS(=O)(=O)N(CC(=O)NCc1ccccc1)c1cccc(Cl)c1	6.1	–	–	–	–	–
CCCOc1ccc(C(=O)Nc2nc3ccccc3s2)cc1	–	–	–	–	·	·
COc1ccc(-c2csc(NC(=O)c3ccc(C)o3)n2)cc1	9.6	–	–	–	–	–
O=C(CCNC(=O)OCc1ccccc1)NC1CCCCC1	–	–	–	–	·	·
c1nc(N2CCCCC2)c2sc3nc(N4CCOCC4)c4c(c3c2n1)CCCC4	6.2	–	–	–	–	–
Cn1c(CC(=O)NN)nc2ccccc21	6.2	–	–	–	–	–
O=C1CC(c2ccccc2OCc2ccccc2)c2cc3c(cc2N1)OCO3 (stereo not given)	–	–	–	–	·	·
CCc1ccc(-c2nn(-c3ccccc3)cc2C2SCC(=O)N2Cc2ccccc2)cc1 (stereo not given)	–	–	–	–	·	·
SMILES	GPR151 activ	FBW7 activator	TEAD-YAP inh	MITF inh	GPR151 conf act	GPR119 ag
CCOC(=O)C1(CC2CC2)CCN(S(=O)(=O)c2cc(C)sc2C)CC1	6.3	–	–	–	–	–
CCC(C)NC(=O)c1cn(-c2cccc(OC)c2)c(=O)c2ccccc12 (stereo not given)	5.4	–	–	–	–	–
c1ccc2[nH]c(CNc3nc(N4CCC(N5CCOCC5)CC4)nc4c3ncn4C3CCCCC3)nc2c1	–	–	–	–	·	·
COc1ccc(S(=O)(=O)Nc2ccccc2C(=O)NC(C)C)cc1OC	18	–	–	–	–	–
COc1cccc(C2=NS(=O)(=O)N(C)C(C(=O)N3CCN(c4ccccc4)CC3)=C2)c1	–	–	–	–	·	·
COc1ccc(/C=C(\C#N)c2nc3ccccc3[nH]2)cc1O	4.9	–	–	–	–	–
COc1cccc(NC(=O)CSc2nc3ccc(OC)cc3cc2C#N)c1	5.1	–	–	–	–	–
O=C(Nc1cc(Cl)c(Cl)cc1Cl)c1cnc2n(c1=O)CCS2	7.7	–	–	–	–	–
COc1ccc(OC)c(C2=C/C(=C/c3cccc(OC)c3OC)C(=O)O2)c1	5.1	–	–	–	–	–
CCCCOC(=O)c1ccc(NC(=O)c2ccc(C3CCCCC3)cc2)cc1	7.2	–	33	–	–	–
CCOc1c(C=C2C(=O)NC(=S)NC2=O)cccc1OC	–	–	–	–	·	·
Clc1ccc(Cn2cc(/C=N/n3cnnc3)c3ccccc32)cc1	6.2	–	–	–	–	–
CCCc1ccc(-c2ccc(C(=O)Nc3ccc(C)cc3)cc2)nc1	7.1	–	–	–	–	–
Cc1cc(C)n(CCNc2nncc(-c3ccc4c(c3)OCO4)n2)n1	–	–	–	–	·	·
O=C1c2ccccc2S(=O)(=O)N1Cn1ccnc1	–	–	–	–	·	·
CC(=O)c1cccc(S(=O)(=O)NCC(c2ccco2)N2CCCCC2)c1 (stereo not given)	7.0	–	–	–	–	–
CN1CCN(C2=CC(=[N+]3CCCC3)CC(C)(C)C2)CC1	–	–	–	–	·	·
COCCOC(=O)C1=C(C)NC2=C(C(=O)CC(c3ccc(Cl)cc3)C2)C1c1cccc(OC)c1OC (stereo not given)	–	–	–	–	·	·
CCN(CC)C(=O)CSc1nnc(-c2cccnc2)n1-c1cc(C)ccc1C	–	–	–	–	·	·
CCOc1ccc(N2CCn3c2nnc(C(=O)NCc2ccc(Cl)cc2)c3=O)cc1	5.0	–	–	–	–	–
Cc1c(Cc2ccc3c(c2)OCO3)sc(NC(=O)c2ccc([N+](=O)[O-])o2)c1C#N	–	–	–	–	·	·
FC(F)(F)c1ccc(Cn2cnc3c(Nc4ccc(N5CCOCC5)cc4)nc(-c4ccccc4)nc32)cc1	5.2	–	–	–	–	–
COc1cccc(OCCCOc2ccc(/C=C3/C(=N)N4C(c5ccccc5)=CSC4=NC3=O)cc2)c1	–	–	–	–	·	·
S=c1nc(Nc2cc(Cl)cc(Cl)c2)c2ccccc2[nH]1	–	–	–	–	·	·
O=C(COc1ccccc1)NCC1(c2cccs2)CCOCC1	–	–	–	–	·	·
SMILES	GPR151 activ	FBW7 activator	TEAD-YAP inh	MITF inh	GPR151 conf act	GPR119 ag
O=S(=O)(c1ccc2c(c1)OCCO2)N1CCCC(N2CCOCC2)C1 (stereo not given)	–	–	–	–	·	·
Cc1ccc(CCn2c(C)c(C)c3ccccc32)cn1	–	–	–	–	·	·
COc1ccc(/C=C/C(=O)NNC(=O)Cc2nc3ccccc3n2C)c(OC)c1	–	–	–	–	·	·
Cc1cc(C)cc(C(=O)Nc2ccc3c(c2)CCCN3S(C)(=O)=O)c1	7.7	–	–	–	–	–
CCOC(=O)c1ccccc1NC(=O)c1cn(-c2ccc(F)cc2F)c(=O)c2ccccc12	6.7	–	–	–	–	–
COc1ccc2c(c1)CCc1c(C(=O)Nc3cccnc3Cl)noc1-2	–	–	–	–	·	·
Cc1c(Cl)cccc1Nc1ccccc1C(=O)O	7.5!	–	–	–	–	–
O=C1NC(=S)NC(=O)C1=Cc1ccc(-c2ccc(N3CCCCC3)c([N+](=O)[O-])c2)o1	12	–	–	–	–	–
COc1cc(C2CC(=O)c3c(ccc4ccccc34)N2)ccc1O (stereo not given)	–	–	–	–	·	·
O=C(NCC1CCCO1)c1ccc2c(=O)n(Cc3ccco3)c(SCc3ccc([N+](=O)[O-])cc3)nc2c1 (stereo not given)	–	–	–	–	·	·
